Laboratory results published in PubChem BioAssay (NCATS).
Results filed as inconclusive are left out. Entries that show only a call come without a potency. Values without a mark were called inactive. Active and inactive are the calls of the source. Calls come from the whole dose curve; as a rule, active = well fitted inhibition curve with a large enough effect; inconclusive = small, poorly fitted or top-dose-only effect; inactive = no such curve, though single readings can be large or run the other way.

How the values were obtained:
[1] = test system: Zika virus NS2B-NS3 protease (unlinked complex); assay: Primary screen GU Rhodamine qHTS for Zika virus inhibitors: Unlinked NS2B-NS3 protease assay (AID 1347159); note: nearly all actives have a fitted effect of over 60% in size; note: potency is the fitted concentration of half-maximal effect
Summary of the method: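 Percent inhibition came from the 15-min rise in Rhodamine110 fluorescence (1.5 microM substrate, ~15% conversion), normalized to no-inhibitor and no-enzyme wells and Hill-fitted. Unlinked protease, 25 nM, pH 8.0 Tris buffer; compounds up to 114 microM, 15-min preincubation.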

[2] = test system: Zika virus NS2B-NS3 protease (linked construct); assay: Primary screen NINDS Rhodamine qHTS for Zika virus inhibitors (AID 1347160); note: nearly all actives have a fitted effect of over 55% in size
Summary of the method: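 Rhodamine110-peptide cleavage (1.5 µM substrate) by 25 nM linked NS2B-NS3 enzyme at pH 8.0 (Tris, Tween 20), after 15 min RT preincubation with compounds; 15-min fluorescence change normalized to controls and Hill-fitted.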

Structure (SMILES): O=C(C(Cc1cccc(C(F)(F)F)c1)NS(=O)(=O)c1cc(F)c2c(c1)CCNC2)N1CCCC1 (stereo not drawn)
- Potency [1]: inactive
- Potency [2]: inactive

Structure (SMILES): CC#CC(=O)Nc1ccc2ncnc(Nc3cccc(Br)c3)c2c1
- Potency [1]: inactive
- Potency [2]: inactive

Structure (SMILES): COC(CCc1ccc(O)cc1)CC(=O)CCc1ccc(O)cc1 (stereo not drawn)
- Potency [1]: inactive
- Potency [2]: inactive

Structure (SMILES): CC(C)(C)c1ccc(C(=O)Nc2cn3cc(-n4ccnc4)ccc3n2)cc1
- Potency [1]: inactive
- Potency [2]: inactive

Structure (SMILES): C=C1C(=O)O[C@@H]2C[C@@]3(C)C[C@@H](O)C[C@H](C)C3=C[C@H]12
- Potency [1]: inactive
- Potency [2]: inactive

Structure (SMILES): Cc1cc(C)c(S(=O)(=O)n2cc(C)cc2C)c(C)c1
- Potency [1]: inactive
- Potency [2]: inactive

Structure (SMILES): CC(C)(O)/C=C/C(=O)[C@](C)(O)[C@H]1[C@H](O)C[C@@]2(C)[C@@H]3CC=C4[C@@H](C[C@H](O[C@@H]5O[C@H](CO)[C@@H](O)[C@H](O)[C@H]5O)C(=O)C4(C)C)[C@]3(C)C(=O)C[C@]12C
- Potency [1]: inactive
- Potency [2]: inactive

Structure (SMILES): Cn1ncnc1[C@@H]1c2n[nH]c(=O)c3cc(F)cc(c23)N[C@H]1c1ccc(F)cc1
- Potency [1]: inactive
- Potency [2]: inactive

Structure (SMILES): CC(=O)OC1C(=O)C2C3OCC4=C3[C@@](C)(CC[C@@H]4O)CC[C@]2(C)[C@H]1C(C)C (stereo partly drawn)
- Potency [1]: inactive
- Potency [2]: inactive

Structure (SMILES): C[C@@H]1O[C@@H](O[C@H]2[C@H](OC(=O)[C@]34CCC(C)(C)C[C@H]3C3=CCC5[C@@]6(C)C[C@H](O)[C@H](O[C@@H]7O[C@H](C(=O)O)[C@@H](O)[C@H](O)[C@H]7O)[C@@](C)(CO)C6[C@H](O)C[C@@]5(C)[C@]3(C)C[C@H]4O)O[C@@H](CO)[C@@H]2O)[C@H](O)[C@H](O)[C@H]1O[C@@H]1OC[C@@H](O)[C@H](O[C@H]2OC[C@](O)(CO)[C@H]2O)[C@H]1O (stereo partly drawn)
- activity change, negative = inhibition [1]: 13.4% [at 19.1 µM]
- activity change, negative = inhibition [2]: -5.61% [at 10.7 µM]

Structure (SMILES): CC(=O)NC[C@H]1CN(c2ccc(N3CCSCC3)c(F)c2)C(=O)O1
- Potency [1]: inactive
- Potency [2]: inactive

Structure (SMILES): C[C@H](Nc1cc2c(-c3ccc4c(c3)OCO4)noc2cn1)c1ccccc1
- Potency [1]: inactive
- Potency [2]: inactive

Structure (SMILES): Fc1ccc2c(CCNCc3cccc(OCC(F)(F)C(F)F)c3)c[nH]c2c1
- Potency [1]: inactive
- Potency [2]: inactive

Structure (SMILES): Cn1ncc2cc(-c3cnc(N)c(Cl)c3N3CCC4(CCNC4=O)CC3)ccc21
- Potency [1]: inactive
- Potency [2]: inactive

Structure (SMILES): Nc1nc2c(s1)CCN(Cc1ccc(Cl)cc1)CC2
- Potency [1]: inactive
- Potency [2]: inactive

Structure (SMILES): COc1cc(CCO)ccc1O[C@@H]1O[C@H](CO)[C@@H](O)[C@H](O)[C@H]1O
- Potency [1]: inactive
- Potency [2]: inactive

Structure (SMILES): C=C1C(=O)O[C@@H]2[C@H]1CC[C@H](C)C(CCC(=O)O)C2(C)O (stereo partly drawn)
- Potency [1]: inactive
- Potency [2]: inactive

Structure (SMILES): C[C@@H]1O[C@@H](O[C@H]2CC[C@@]3(C)C(CC[C@]4(C)C3CC=C3[C@@H]5CC(C)(C)CC[C@]5(C(=O)O[C@@H]5O[C@H](CO)[C@@H](O)[C@H](O)[C@H]5O)CC[C@]34C)[C@]2(C)CO)[C@H](O)[C@H](O[C@@H]2O[C@H](CO)[C@@H](O)[C@H](O)[C@H]2O)[C@H]1O (stereo partly drawn)
- Potency [1]: inactive
- Potency [2]: inactive

Structure (SMILES): O=C1Nc2nc(-c3c(O)cccc3OCC3CC3)cc([C@@H]3CCCNC3)c2CO1
- Potency [1]: inactive
- Potency [2]: inactive

Structure (SMILES): CC(C)(C)NC(=O)[C@H]1CC[C@H]2[C@@H]3CC[C@H]4NC(=O)CC[C@]4(C)[C@H]3CC[C@]12C
- Potency [1]: inactive
- Potency [2]: inactive

Structure (SMILES): Cc1cc(C(=O)Cn2cc(C#N)ccc2=O)c(C)n1Cc1ccccc1
- Potency [1]: inactive
- Potency [2]: inactive

Structure (SMILES): C[C@H](CN(C)C)Oc1nc(Nc2cc3cccc(Cl)c3cn2)cnc1C#N
- Potency [1]: inactive
- Potency [2]: inactive

Structure (SMILES): COC(=O)c1ccc2c(c1)[nH]c1ncnc(NCCCN3CCCCC3)c12
- Potency [1]: inactive
- Potency [2]: inactive

Structure (SMILES): CC(=O)OC/C(=C/C(=O)O)CC[C@@H]1C(C=O)=CC[C@@H]2C(C)(C)CCC[C@@]12C
- Potency [1]: 10 µM (active)
- Potency [2]: inactive

Structure (SMILES): OC(CC1c2ccccc2-c2cncn21)C1CCCCC1 (stereo not drawn)
- Potency [1]: inactive
- Potency [2]: inactive

Structure (SMILES): COc1ccccc1OCCNCC(O)CCOc1cccc2[nH]c3ccccc3c12 (stereo not drawn)
- Potency [1]: inactive
- Potency [2]: inactive

Structure (SMILES): Cn1ncc(Cl)c1-c1cc(C(=O)N[C@H](CN)Cc2cccc(F)c2)sc1Cl
- Potency [1]: inactive
- Potency [2]: inactive

Structure (SMILES): O=c1cc(N2CCN(c3cccc(C(F)(F)F)c3)CC2)[nH]c(=O)n1C1CCCCC1
- Potency [1]: inactive
- Potency [2]: inactive

Structure (SMILES): Cc1cc(NC(=O)c2cccc(NC(=O)/C=C/CN(C)C)c2)ccc1Nc1nccc(-c2cccnc2)n1
- Potency [1]: inactive
- Potency [2]: inactive

Structure (SMILES): C[C@H](Oc1cc(-c2cnn(C3CCNCC3)c2)cnc1N)c1c(Cl)ccc(F)c1Cl
- Potency [1]: inactive
- Potency [2]: inactive

Structure (SMILES): CO[C@@H]1CC(OC2CCC3(C)C(CCC45CCC(C6=CC(=O)OC6)C(C)(CCC43)C5=O)C2)O[C@H](C)[C@@H]1O[C@@H]1O[C@H](CO[C@@H]2O[C@H](CO)[C@@H](O)[C@H](O)[C@H]2O)[C@@H](O)[C@H](O)[C@H]1O (stereo partly drawn)
- Potency [1]: inactive
- Potency [2]: inactive

Structure (SMILES): COc1cc2nc(N3CCN(C(=O)c4ccco4)C4CCCCC43)nc(N)c2cc1OC (stereo not drawn)
- Potency [1]: inactive
- Potency [2]: inactive

Structure (SMILES): CCNC(=O)c1noc(-c2cc(Cl)c(O)cc2O)c1-c1ccc(OC)cc1
- Potency [1]: inactive
- Potency [2]: inactive

Structure (SMILES): COc1ccc(NC(=O)c2ccc(C(=N)N(C)C)cc2)c(C(=O)Nc2ccc(Cl)cn2)c1
- Potency [1]: inactive
- Potency [2]: inactive

Structure (SMILES): COc1cc(N2CCC(N)CC2)ccc1Nc1ncc(Cl)c(-c2c[nH]c3ccccc23)n1
- Potency [1]: inactive
- Potency [2]: inactive

Structure (SMILES): CCOc1nc(NC(=O)Cc2cc(OC)ccc2OC)cc(N)c1C#N
- Potency [1]: inactive
- Potency [2]: inactive

Structure (SMILES): COc1cc(N2CCOCC2)ccc1NC(=O)c1csc(-c2cccnc2)n1
- Potency [1]: inactive
- Potency [2]: inactive

Structure (SMILES): O=C(NCCCc1ccccc1)C1CCC(CNS(=O)(=O)c2cccc3nsnc23)CC1 (stereo not drawn)
- Potency [1]: inactive
- Potency [2]: inactive

Structure (SMILES): C=CCC1=C[C@]2(OC)[C@H](C)[C@@H](c3ccc4c(c3)OCO4)O[C@]2(OC)CC1=O
- Potency [1]: inactive
- Potency [2]: inactive
